Source: PubChem BioAssay (NCI)
The panel holds about 79,000 compounds, 15% with a hit somewhere; the sample as a whole holds those more often. Activity calls are given as the source filed them. Rule as the data show it: active = growth inhibition above about 70%; inactive = the rest.

Key:
[1] = NCI Yeast Anticancer Drug Screen. Data for the wt1 strain (AID 149);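 also: 0% = growth of vehicle-treated wt1 cultures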; settings: S. cerevisiae wt1 strain (SPY 50644) growth inhibition, hits give high values
Outline: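 The wt1 strain was treated with compounds, and growth was compared with vehicle-treated cultures to give inhibition.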

[2] = NCI Yeast Anticancer Drug Screen. Data for the rad50EPP+ strain (AID 151);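 also: 0% = growth of vehicle-treated control cultures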; settings: S. cerevisiae rad50 mutant strain, hits give high values
Outline: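 Genetically defined yeast (rad50EPP+, DNA damage repair alteration) is grown with compound, and inhibition of growth is expressed relative to vehicle-treated controls.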

[3] = NCI Yeast Anticancer Drug Screen. Data for the mgt1 strain (AID 153); settings: S. cerevisiae mgt1 mutant growth inhibition, hits give high values
Outline: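 In the mgt1 strain, test compounds were added and growth inhibition was determined relative to vehicle-treated controls.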

[4] = NCI Yeast Anticancer Drug Screen. Data for the rad50 strain (AID 155);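 also: 0% = growth of vehicle-only cultures of the same strain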; settings: S. cerevisiae rad50 strain growth inhibition, hits give high values
Outline: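 Cells are treated with compound, grown, and their growth is then scored against vehicle-only cultures of the same repair-deficient yeast strain.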

[5] = NCI Yeast Anticancer Drug Screen. Data for the mec2-1 strain (AID 157); settings: S. cerevisiae mec2-1 strain, hits give high values
Outline: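 Each compound was tested on mec2-1 yeast, a strain altered in DNA damage repair or cell cycle control. Growth inhibition is reported relative to vehicle.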

[6] = NCI Yeast Anticancer Drug Screen. Data for the rad14 strain (AID 159);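 also: 0% = growth of vehicle-treated control cultures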; settings: S. cerevisiae rad14 strain growth inhibition, hits give high values
Outline: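 Readout: yeast growth inhibition, referenced to vehicle-only cultures. Strain bears a defined alteration in DNA damage repair.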

[7] = NCI Yeast Anticancer Drug Screen. Data for the sgs1 mgt1 strain (AID 161);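 also: 0% = growth of cultures given vehicle only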; settings: S. cerevisiae sgs1 mgt1 strain, hits give high values
Outline: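 Inhibition of yeast growth, normalised to vehicle-treated controls, is reported for a strain bearing genetic alterations in DNA damage repair.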

[8] = NCI Yeast Anticancer Drug Screen. Data for the CLN2oe strain (AID 163);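 also: 0% = growth of vehicle-only control cultures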; settings: S. cerevisiae CLN2oe strain, hits give high values
Outline: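 First, the altered yeast strain was treated with each compound; second, its growth was measured; finally, inhibition was derived by comparison with vehicle controls.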

[9] = NCI Yeast Anticancer Drug Screen. Data for the cln2 rad14 strain (AID 165);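 also: 0% = growth equal to vehicle treated cultures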; settings: S. cerevisiae cln2 rad14 strain, hits give high values
Outline: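 Test compounds were added to cln2 rad14 yeast cultures; inhibition of growth was then determined by comparison with vehicle treatment.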

[10] = NCI Yeast Anticancer Drug Screen. Data for the bub3 strain (AID 167); settings: S. cerevisiae bub3 mutant strain, hits give high values
Outline: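 Part of a panel of yeast mutants defective in DNA damage repair or cell cycle regulation. Each strain is grown with compound, and inhibition is calculated relative to solvent-treated cultures.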

[11] = NCI Yeast Anticancer Drug Screen. Data for the wt2 strain (AID 169);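 also: 0% = growth of vehicle-treated yeast cultures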; settings: S. cerevisiae wt2 strain growth inhibition, hits give high values
Outline: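 The panel's yeast strains carry defined changes in DNA repair or cell cycle genes. Each strain is grown with compound, and growth loss is scored relative to vehicle.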

[12] = NCI Yeast Anticancer Drug Screen. Data for the mlh1 strain (AID 171);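 also: 0% = growth of vehicle-treated control cultures of the same strain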; settings: S. cerevisiae mlh1 strain growth inhibition, hits give high values
Outline: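 Inhibition values reflect reduced yeast growth in the presence of compound, referenced to vehicle controls, using a strain chosen for its alteration in DNA repair or cell cycle control.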

[13] = NCI Yeast Anticancer Drug Screen. Data for the sgs1 strain (AID 173);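 also: 0% = growth of vehicle-only control cultures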; settings: S. cerevisiae sgs1 mutant, hits give high values
Outline: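 Vehicle-treated cultures served as reference for growth inhibition of a yeast strain altered in DNA damage repair or cell cycle control after compound exposure.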

[14] = NCI Yeast Anticancer Drug Screen. Data for the mlh1 rad18 strain (AID 175); settings: S. cerevisiae mlh1 rad18 strain growth inhibition, hits give high values
Outline: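 Inhibition values reflect reduced growth of mutant yeast versus vehicle-treated controls following compound exposure; the mutations affect DNA damage repair.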

[15] = NCI Yeast Anticancer Drug Screen. Data for the rad18 strain (AID 177); settings: S. cerevisiae rad18 mutant growth inhibition, hits give high values
Outline: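 Steps: expose repair-mutant yeast to compound; measure growth; express as inhibition relative to vehicle control.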

[16] = NCI Yeast Anticancer Drug Screen. Data for the rad52 strain (AID 147);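 also: 0% = growth of vehicle-treated control cultures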; settings: S. cerevisiae rad52 mutant growth inhibition, hits give high values
Outline: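 Inhibition of yeast growth, referenced to vehicle controls, was the measured output for a strain with defective DNA damage repair.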

[17] = at 5.0 µM (retest, dose inferred, filed as 0.5)
[18] = at 50.0 µM (retest, dose inferred, filed as 5.0)

Measured: growth inhibition

CCN(CCCl)c1cc(CN(C)C)cc(NC(=O)c2ccc(C(=O)Nc3cc(CN(C)C)cc(N(CC)CCCl)c3)cc2)c1
inactive: [1]; at 1.2 µM 9% | [1]; at 3.7 µM 20% | [1]; at 11.0 µM 9% | [1]; at 33.0 µM 8% | [1]; at 100.0 µM 40% | [2]; at 1.2 µM 17% | [2]; at 3.7 µM 32% | [2]; at 11.0 µM 9% | [2]; at 33.0 µM 19% | [2]; at 100.0 µM 35% | [3]; at 1.2 µM 5% | [3]; at 3.7 µM 3% | [3]; at 11.0 µM -6% | [3]; at 33.0 µM 10% | [4]; at 1.2 µM 3% | [4]; at 3.7 µM 11% | [4]; [17] 36% | [4]; at 11.0 µM 4% | [4]; at 33.0 µM 58% | [5]; at 1.2 µM -8% | [5]; at 3.7 µM 1% | [5]; [17] 26% | [5]; at 11.0 µM -9% | [5]; at 33.0 µM 8% | [5]; at 50.0 µM 37.5% | [6]; at 1.2 µM -11% | [6]; at 3.7 µM -13% | [6]; at 11.0 µM -6% | [6]; at 33.0 µM 56% | [7]; [17] 39% | [7]; at 50.0 µM 65.2% | [8]; at 1.2 µM 15% | [8]; at 3.7 µM 14% | [8]; at 11.0 µM 17% | [8]; at 33.0 µM 27% | [8]; at 100.0 µM 47% | [9]; [17] 6% | [9]; [18] 58% | [9]; at 50.0 µM 35% | [10]; at 1.2 µM -30% | [10]; at 3.7 µM -28% | [10]; [17] 32% | [10]; at 11.0 µM -14% | [10]; at 33.0 µM -22% | [10]; at 50.0 µM -8.9% | [11]; at 1.2 µM -12% | [11]; at 3.7 µM -19% | [11]; at 11.0 µM -16% | [11]; at 33.0 µM 3% | [12]; at 1.2 µM -6% | [12]; at 3.7 µM -6% | [12]; at 11.0 µM -9% | [12]; at 33.0 µM 28% | [13]; at 1.2 µM 5% | [13]; at 3.7 µM 3% | [13]; at 11.0 µM 7% | [13]; at 33.0 µM 65% | [15]; at 1.2 µM 3% | [15]; at 3.7 µM 57%
active: [3]; at 100.0 µM 89% | [4]; [18] 93% | [4]; at 50.0 µM 73.5% | [4]; at 100.0 µM 96% | [5]; [18] 95% | [5]; at 100.0 µM 90% | [6]; at 100.0 µM 96% | [7]; [18] 97% | [10]; [18] 97% | [10]; at 100.0 µM 75% | [11]; at 100.0 µM 89% | [12]; at 100.0 µM 90% | [13]; at 100.0 µM 94% | [14]; [17] 71% | [14]; [18] 98% | [14]; at 50.0 µM 91.7% | [15]; at 11.0 µM 85% | [15]; at 33.0 µM 90% | [15]; at 100.0 µM 97%

O=[N+]([O-])c1ccc(C=Cc2ccccc2)cc1.[C-]#[O+].[C-]#[O+].[C-]#[O+].[Cr]
active: [16]; at 11.0 µM 70% | [16]; at 33.0 µM 88% | [16]; at 100.0 µM 82% | [1]; at 100.0 µM 79% | [4]; at 33.0 µM 83% | [4]; [18] 95% | [4]; at 50.0 µM 76.9% | [4]; at 100.0 µM 79% | [5]; at 33.0 µM 71% | [5]; [18] 86% | [5]; at 50.0 µM 79.8% | [5]; at 100.0 µM 72% | [6]; at 33.0 µM 83% | [6]; at 100.0 µM 82% | [7]; [18] 95% | [8]; at 100.0 µM 70% | [9]; [18] 91% | [9]; at 50.0 µM 70.9% | [10]; [18] 91% | [10]; at 100.0 µM 82% | [13]; at 33.0 µM 91% | [13]; at 100.0 µM 88% | [14]; [18] 96% | [15]; at 1.2 µM 70% | [15]; at 3.7 µM 93% | [15]; at 11.0 µM 94% | [15]; at 33.0 µM 89% | [15]; at 100.0 µM 86%
inactive: [16]; at 1.2 µM 8% | [16]; at 3.7 µM 28% | [1]; at 1.2 µM -2% | [1]; at 3.7 µM -1% | [1]; at 11.0 µM 1% | [1]; at 33.0 µM 65% | [4]; at 1.2 µM 6% | [4]; at 3.7 µM 18% | [4]; [17] 39% | [4]; at 11.0 µM 54% | [5]; at 1.2 µM 0% | [5]; at 3.7 µM 1% | [5]; [17] 5% | [5]; at 11.0 µM 8% | [6]; at 1.2 µM 3% | [6]; at 3.7 µM 12% | [6]; at 11.0 µM 53% | [7]; [17] 44% | [7]; at 50.0 µM 66% | [8]; at 1.2 µM -3% | [8]; at 3.7 µM -9% | [8]; at 11.0 µM -16% | [8]; at 33.0 µM 69% | [9]; [17] 10% | [10]; at 1.2 µM 2% | [10]; at 3.7 µM 10% | [10]; [17] -19% | [10]; at 11.0 µM 2% | [10]; at 33.0 µM 67% | [10]; at 50.0 µM 69.5% | [13]; at 1.2 µM 9% | [13]; at 3.7 µM 30% | [13]; at 11.0 µM 66% | [14]; [17] 68% | [14]; at 50.0 µM 62.1%

CC1CN1C1=C(Cl)C(=O)C(N2CC2C)=C(Cl)C1=O (centres undefined)
inactive: [16]; at 1.2 µM 22% | [16]; at 3.7 µM 40% | [16]; at 11.0 µM 64% | [1]; at 1.2 µM 0% | [1]; at 3.7 µM -4% | [1]; at 11.0 µM 12% | [4]; at 1.2 µM 16% | [4]; at 3.7 µM 27% | [4]; [17] 19% | [4]; at 50.0 µM 46% | [5]; at 1.2 µM 2% | [5]; at 3.7 µM 1% | [5]; [17] 15% | [5]; at 11.0 µM 6% | [5]; at 50.0 µM 18.8% | [6]; at 1.2 µM 22% | [6]; at 3.7 µM 37% | [6]; at 11.0 µM 50% | [7]; [17] 39% | [7]; at 50.0 µM 69.3% | [8]; at 1.2 µM 0% | [8]; at 3.7 µM -8% | [8]; at 11.0 µM -7% | [8]; at 33.0 µM 27% | [8]; at 100.0 µM 54% | [9]; [17] -3% | [9]; at 50.0 µM 10.3% | [10]; at 1.2 µM 18% | [10]; at 3.7 µM 15% | [10]; [17] 23% | [10]; at 11.0 µM 29% | [10]; at 50.0 µM 45.4% | [11]; at 1.2 µM -6% | [11]; at 3.7 µM 3% | [11]; at 11.0 µM 43% | [12]; at 1.2 µM -1% | [12]; at 3.7 µM -1% | [12]; at 11.0 µM 24% | [12]; at 33.0 µM 64% | [13]; at 1.2 µM 22% | [13]; at 3.7 µM 37% | [14]; [17] 59% | [14]; at 50.0 µM 69.1%
active: [16]; at 33.0 µM 97% | [16]; at 100.0 µM 97% | [1]; at 33.0 µM 81% | [1]; at 100.0 µM 97% | [4]; at 11.0 µM 79% | [4]; at 33.0 µM 97% | [4]; [18] 95% | [4]; at 100.0 µM 98% | [5]; at 33.0 µM 92% | [5]; [18] 93% | [5]; at 100.0 µM 98% | [6]; at 33.0 µM 97% | [6]; at 100.0 µM 98% | [7]; [18] 96% | [9]; [18] 82% | [10]; at 33.0 µM 86% | [10]; [18] 93% | [10]; at 100.0 µM 95% | [11]; at 33.0 µM 96% | [11]; at 100.0 µM 98% | [12]; at 100.0 µM 97% | [13]; at 11.0 µM 78% | [13]; at 33.0 µM 97% | [13]; at 100.0 µM 97% | [14]; [18] 97% | [15]; at 1.2 µM 92% | [15]; at 3.7 µM 96% | [15]; at 11.0 µM 96% | [15]; at 33.0 µM 97% | [15]; at 100.0 µM 97%
